rCAG RNA binder: r(CAG) repeat RNA binding | TO-PRO-1 dye displacement fluorescence | AID 651821 | 1.3% of 370,000 active | inhibition, % at 3 µM;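 active = inhibition above the plate cutoff, the mean of all test compounds on that plate plus 3 SD, cut at about 35% in these data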;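 also: 0% = DMSO alone and 100% = 100 µM mitoxantrone as full dye displacement; higher means more dye released from RNA so lower well fluorescence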
GRIN3A LBD mod: modulators (binders) of human NR3A ligand-binding domain; NR3A LBD differential scanning fluorimetry, Tm shift; 0% = protein alone, 100% = glycine-bound protein; Tm shift relative to glycine control, % at 25 µM; 2.5% of 340,000 active; AID 1259313;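 active = melting temperature shift of at least 10% of the positive control shift, at one fixed dose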
MPTP inh: inhibitors of mitochondrial permeability transition pore. isolated mouse mitochondria, Ca2+ swelling absorbance, 30 min. inhibition, % at 10 µM. AID 602449. 1.4% of 360,000 active;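 active = inhibition of 50% or more, scaled per plate between neutral and stimulator controls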;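 also: 0% = DMSO wells given calcium and 100% = 1 mM EGTA wells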
FAS TE block: blocks the thioesterase domain of human fatty acid synthase | recombinant FAS-TE, OMFH fluorogenic substrate, fluorescence endpoint | AID 602261 | 0.67% of 360,000 active | P49327 | inhibition, % at 15 µM;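 active = compounds whose normalised, plate-corrected inhibition of enzyme fluorescence in the single-dose primary screen is 50% or more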;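 also: 0% = DMSO with enzyme and 100% = substrate without enzyme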
Myeloid diff MLP: promotes myeloid progenitor differentiation; 1% of 360,000 active; AID 624256; calls only at 10 µM; ER-HoxA9 myeloid progenitors, lysozyme-GFP differentiation, flow cytometry;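 active = normalized GFP-positive differentiation at or above the plate's own cutoff, the solvent-only control mean plus 3 SD; inconclusive = no clear call, values can overlap the other calls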;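 also: cells exposed to compound for four days before flow analysis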
FAS-TE inh conf: confirmation of human fatty acid synthase thioesterase inhibitors; recombinant FAS-TE, OMFH fluorogenic substrate, fluorescence; 45% of 2,300 active; AID 624325; inhibition, % at 15 µM; shares compounds with FAS TE block;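 active = compounds inhibiting the enzyme by at least 50% at 15 µM in any one of the replicates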;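 also: 0% = enzyme with DMSO only and 100% = wells lacking enzyme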
* = called active by the depositor; i = inactive; ? = inconclusive; . = no result shown; + = active, no number. Hits are enriched below; roughly 5.7% of the tested compounds scored in any of these assays.

SMILES	rCAG RNA binder	GRIN3A LBD mod	MPTP inh	FAS TE block	Myeloid diff MLP	FAS-TE inh conf
CCCCN1CC(C)(C)[C@H](CC(=O)NC)C1=O	2	.	0	-8	i	.
Cc1ccc(S(=O)(=O)NN=C2CCC(C(C)(C)C)CC2)cc1[N+](=O)[O-] (stereo not drawn)	.	-1	11	67*	i	47*
O=S(=O)(c1ccc(SCc2ccc(Cl)cc2)nc1)N1CCCC1	-1	-4	0	54*	i	38
COc1cccc2cc(C(=O)NCCC3=CCCCC3)c(=O)oc12	-1	-6	2	59*	i	27
O=C1/C(=C/c2ccccc2Cl)SC(=S)N1CCCC(=O)N(CCO)c1ccccc1	1	-14	1	56*	i	40*
Cc1ccc(OCC(=O)OCC(=O)NC2CCS(=O)(=O)C2)cc1C (stereo not drawn)	-1	.	0	-8	i	.
Cc1ccccc1NC(=O)CN1C(=O)CCSc2ccccc21	1	.	.	.	.	.
Cc1ccc(/C=N/NC(=O)CSc2nc3ccccc3c(=O)n2-c2ccccc2C)s1	5	4	-19	51*	i	21
O=C1NCCN1CCN1CCC(c2cn(-c3ccc(F)cc3)c3ccc(Cl)cc23)CC1	1	.	.	.	.	.
Cc1ccc(NC(=O)C2CCN(S(=O)(=O)c3ccc4c(c3)CCCC(=O)N4)CC2)cc1N(C)C	8	-5	6	-2	i	.
CS(=O)(=O)c1ccc2nc(NC(=O)c3cc(-c4ccccc4)nn3-c3ccccc3)sc2c1	8	2	2	86*	i	12
CC1CN(S(=O)(=O)c2ccc(C(=O)N(C)C3CCCCC3)cc2)CC(C)O1 (stereo not drawn)	-2	-2	0	-7	i	.
C[C@H](CO)N1C[C@H](C)[C@H](CN(C)S(=O)(=O)c2ccc(Cl)cc2)OCc2ccccc2-c2c(n(C)c3ccccc23)C1=O	11	.	-1	69*	i	28
O=C(NNC(=O)c1ccccc1OCc1ccccc1)c1ccccc1O	15	-6	1	13	?	.
COC(=O)C1=C(C)N(Cc2ccc(C(F)(F)F)cc2)C(=NCc2ccccc2)NC1c1cccc(C(F)(F)F)c1 (stereo not drawn)	3	.	.	.	.	.
Cc1nn(-c2ccccc2)c(N2CCCC2)c1/C=N/NC(=O)c1cccc(S(=O)(=O)Nc2ccc(Cl)cc2)c1	22	13*	20	50*	+	20
COc1ccc(C(=O)NC(=S)NCC2CCCO2)cc1 (stereo not drawn)	-2	-8	1	-7	i	.
O=S(=O)(c1ccc(N2CCC(c3ccc(Cl)cc3)=N2)cc1)N(CCO)CCO	12	0	3	89*	i	93*
O=C(NNC(=O)c1cc2ccccc2cc1O)NC1CCCCC1	12	0	4	-3	i	.
CC(=O)NCCn1c(SCc2cccc([N+](=O)[O-])c2)nc2ccccc2c1=O	0	0	1	53*	i	12
O=C(CN1CCN(C(=O)CNC(=O)c2ccc(-c3ccccc3)cc2)CC1)Nc1ccccc1Cl	4	.	1	7	i	.
O=C(CCNC(=O)c1ccc([N+](=O)[O-])cc1)NC1CCCCCC1	2	0	0	63*	i	70*
CC(C)C[C@@H]1COc2cc(N3CCOCC3)ccc2S(=O)(=O)N1	-1	.	.	.	.	.
Cn1nnnc1SCC(=O)Nc1cc(C(=O)O)cc(C(=O)O)c1	-1	0	-1	-6	i	.
CC(C)C[C@@H](CN1CCC[C@H]1CN1C(=O)C(=O)NC[C@@H]1Cc1ccccc1)N1C[C@H](Cc2ccccc2)N(CC2CCCCC2)C(=O)C1=O	6	.	-4	3	i	.
SMILES	rCAG RNA binder	GRIN3A LBD mod	MPTP inh	FAS TE block	Myeloid diff MLP	FAS-TE inh conf
COc1ccc(C(=O)N/C(=C\c2cn(S(=O)(=O)N(C)C)c3ccccc23)C(=O)NC(C)C)cc1	3	0	-1	65*	i	29
Cc1cc(C)c(-n2c(SCCS(=O)(=O)c3ccc(F)cc3)n[nH]c2=O)c(C)c1	-3	-1	13	-2	i	.
COc1nccnc1NS(=O)(=O)c1ccc(N=Cc2c(C)[nH]n(-c3ccccc3)c2=O)cc1	10	-3	1	-7	i	.
O=C1c2ccc(Cl)cc2S(=O)(=O)c2cccc(C(=O)N3CCN(c4ncc(Br)cn4)CC3)c21	5	1	0	68*	i	9
COc1ccc(C2=NN(C(=O)c3ccccc3)C(c3cccc([N+](=O)[O-])c3)C2)cc1 (stereo not drawn)	6	-3	2	75*	i	13
C[C@@]12C(=O)N(Cc3ccc(-c4ccccc4)cc3)CC(=O)N1[C@H](/C=C/c1ccccc1)[C@@H]1C(=O)N(c3ccccc3)C(=O)[C@@H]12	11	-9	0	50*	i	13
CCOC(=O)C1CSCCS(=O)(=O)N1Cc1cccc(F)c1 (stereo not drawn)	0	.	.	.	.	.
O=C(c1cccc(Br)c1)N1CCC(Oc2cccnc2)CC1	-2	.	.	.	.	.
Cc1ccc(NC(=O)NNC(=O)Cn2nc(-c3ccccc3)c(-c3ccccc3)c(C#N)c2=O)cc1	16	1	1	68*	i	58*
COc1ccccc1C(=O)Nc1nc(-c2ccc(S(=O)(=O)N3CCOCC3)cc2)cs1	9	-2	5	52*	i	23*
O[C@H]1C[C@H](c2ccccc2)N(CC2CCCCC2)C[C@@H]1n1cc(C2CC2)nn1	0	.	-2	65*	i	65*
CCOC1=C2CN(S(=O)(=O)c3ccc(C)cc3)[C@H](c3ccccc3)C[C@H]2[C@H]2C(=O)N(c3ccccc3)C(=O)[C@H]2C1	3	.	1	59*	i	29
O=C(CN1C(=O)NC2(CCCC2)C1=O)NCCc1ccccc1	0	2	0	-6	i	.
O=C(Nc1nc(-c2ccccc2)cs1)c1ccc2c(=O)n3c(nc2c1)CCCCC3	6	-6	12	62*	i	15
COc1ccc(C(=O)c2sc3nc(C)cc(-c4cccs4)c3c2N)cc1OC	-4	9	1	-22	i	.
CCCCSc1nc2ccc(Nc3nc(N4CCOCC4)nc(N4CCOCC4)n3)cc2s1	2	-7	1	86*	i	42
CCC1(CC)NC(=O)N(CC(=O)OCC(=O)Nc2ncc(Cl)cc2Cl)C1=O	4	0	0	-7	i	.
O=[N+]([O-])c1ccc(/C=N/NS(=O)(=O)c2ccc(Cl)cc2)o1	5	4	1	-5	i	.
C[C@@]12C(=O)Nc3cc(F)ccc3C(=O)N1[C@H]1c3cc(Br)ccc3OC[C@@H]1[C@@H]2c1ccccc1	11	-3	-1	80*	i	-2
CCCCCCCCN1C(=O)[C@@H](CC(=O)NCCCOCCCC)C[C@@]2(C(=O)OC)C1=C[C@H](C(C)C)O[C@@H]2C1CC1	9	.	.	.	.	.
